Source: PubChem BioAssay
Shown are actives, neighbours in structure and some others; about 4% of the full set was active somewhere.
Mtb betalactam: beta-lactam sensitization of Mtb H37Rv. M. tuberculosis H37Rv growth with meropenem, percent inhibition. inhibition, % at 25 µM. 0.27% of 330,000 active. AID 434955;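 note: growth measured after seven days incubation then overnight dye step; 0% = bacteria only wells and 100% = bacteria with antibiotic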
UGM FP inh: Mtb UDP-galactopyranose mutase inhibition; P9WIQ1; purified UGM, fluorescence polarization probe displacement; inhibition, % at 10 µM; 0.06% of 320,000 active; in the data active = inhibition above about 10%, passing the limit was not always enough; inconclusive = no clear call, values can overlap the other calls
RecA intein inh: blocks M. tuberculosis RecA intein splicing; P9WHJ3; cell-free RecA intein splicing, fluorescence; inhibition, % (no concentration beside the values); 0.75% of 290,000 active; AID 2221; in the data active = inhibition above about 30%; inconclusive = no clear call, values can overlap the other calls;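 note: 0% = vehicle wells and 100% = reference inhibitor control wells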
Target sequence (P9WHJ3 whole entry, looked up): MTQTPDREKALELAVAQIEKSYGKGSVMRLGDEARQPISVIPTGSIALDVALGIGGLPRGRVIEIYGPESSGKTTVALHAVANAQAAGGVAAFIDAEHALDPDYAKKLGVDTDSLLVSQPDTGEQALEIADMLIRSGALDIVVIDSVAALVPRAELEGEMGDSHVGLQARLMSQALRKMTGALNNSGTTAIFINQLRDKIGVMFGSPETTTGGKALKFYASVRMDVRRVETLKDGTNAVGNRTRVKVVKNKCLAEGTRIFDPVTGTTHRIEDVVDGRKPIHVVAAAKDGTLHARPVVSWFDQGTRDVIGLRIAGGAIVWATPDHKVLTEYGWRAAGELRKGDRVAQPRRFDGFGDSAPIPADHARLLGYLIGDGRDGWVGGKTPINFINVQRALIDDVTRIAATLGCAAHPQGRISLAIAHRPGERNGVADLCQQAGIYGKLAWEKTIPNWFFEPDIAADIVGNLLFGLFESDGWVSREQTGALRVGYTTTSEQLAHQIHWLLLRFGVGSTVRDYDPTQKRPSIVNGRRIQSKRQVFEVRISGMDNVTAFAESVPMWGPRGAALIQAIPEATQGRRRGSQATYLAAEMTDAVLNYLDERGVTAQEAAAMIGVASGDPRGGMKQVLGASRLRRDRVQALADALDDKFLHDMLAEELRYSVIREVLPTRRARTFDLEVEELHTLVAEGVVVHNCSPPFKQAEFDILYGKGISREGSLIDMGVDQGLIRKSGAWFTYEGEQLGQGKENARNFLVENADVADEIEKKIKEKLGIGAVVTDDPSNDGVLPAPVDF
Rv3671c inh: Rv3671c (M. tuberculosis) protease inhibition | 0.048% of 320,000 active | inhibition, % at 5.96 µM | AID 2606 | P9WHR9; in the data active = inhibition above about 38%;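 note: extracellular domain of Rv3671c used as enzyme; 0% = enzyme with DMSO and 100% = no enzyme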
GDH-TPI counter: GDH-TPI coupled enzyme inhibition counter-screen; GDH-TPI coupled enzyme counterscreen, NADH absorbance; 1.2% of 360,000 active; AID 588335; inhibition, % at 4.8 µM; in the data active = inhibition above about 30%;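 note: 0% = DMSO wells and 100% = wells lacking the enzyme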
Mtb FBA inh: inhibits M. tuberculosis FBA enzyme; inhibition, % at 1 µM; 2.3% of 360,000 active; purified M. tuberculosis FBA, fluorescence read-out; in the data active = inhibition above about 27%;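 note: 0% = vehicle and 100% = reference inhibitor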
GFP chromophore: counter-screen: blocks GFP chromophore formation; shares compounds with RecA intein inh; cell-free GFP chromophore formation, fluorescence; EC50, µM; 83% of 2,100 active; AID 434968
* hit, by the source's call; ? = inconclusive; . = no result given. Unless noted, the rule behind the calls is not given here.

SMILES | Mtb betalactam | UGM FP inh | RecA intein inh | Rv3671c inh | GDH-TPI counter | Mtb FBA inh | GFP chromophore
CC1=NN(CCC#N)C(=O)/C1=C/c1ccc(N(C)C)cc1 | -3.8 | 2.5 | 48.2* | -11.4 | 2.4 | -25.7 | 10.7*
O=C(CSc1c2c(nc3cc(Cl)ccc13)CCCC2)NCc1ccco1 | 2.3 | 3.9 | 30.1* | -4.3 | 4.4 | 3.3 | >38
COC(=O)c1ccccc1S(=O)(=O)N1CCC(NC(=O)c2ccccc2)CC1 | 4.0 | 0.0 | 45.3* | 5.5 | 0.7 | 2.2 | >38
COc1ccc(NC(=O)C(C)N=C2NS(=O)(=O)c3ccccc32)cc1S(N)(=O)=O (stereo unspecified) | -7.5 | 3.6 | . | -3.6 | 4.2 | -1.3 | .
N#CCC(=O)Nc1ccc(C(=O)OCC(=O)N(C2CCCCC2)C2CCCCC2)cc1 | 2.9 | -0.5 | -1.4 | -15.4 | 3.0 | 4.5 | .
Cc1nn(-c2ccccc2)c2c1C(c1ccc(F)cc1F)C(C#N)=C(N)O2 (stereo unspecified) | 8.6 | -3.3 | 50.4* | -10.8 | -4.7 | 1.9 | 3.9*
CC1=C(C)CC2(SC1)C(=O)N(c1ccccc1)N=C2N (stereo unspecified) | 5.5 | 0.6 | 75.8* | 15.8 | 6.8 | 0.9 | 4.15*
CCOC(=O)c1cc2c(=O)n3ccccc3nc2n(C(C)C)c1=NC(=O)c1c(-c2ccccc2Cl)noc1C | 6.5 | 0.9 | -8.7 | -1.9 | -1.2 | 17.6 | .
Cc1[nH]n(-c2ccccc2)c(=O)c1C(c1ccc([N+](=O)[O-])cc1)c1c(C)[nH]n(-c2ccccc2)c1=O | 6.2 | 1.5 | 95.0* | -185.4 | 11.1 | -9.1 | 1.6*
Cc1ccc2c(c1)c1c(n2CC(O)CN2CCCCCC2)CCCC1 (stereo unspecified) | -1.8 | -1.3 | 44.2* | 1.3 | 1.1 | 4.0 | >38
CCCc1c(C(=O)N/N=C/c2c[nH]c3ccccc23)nnn1-c1nonc1N | . | . | . | . | 30.1 | -4.0 | .
O=c1c(-c2c(O)cc(O)c3c(=O)cc(-c4ccc(O)cc4)oc23)c(-c2ccc(O)cc2)oc2cc(O)cc(O)c12 | 2.5 | 0.2 | . | -64.0 | 22.6 | -1.0 | .
CC(=O)N(Cc1ccc(F)cc1)C1=C(NCc2ccccc2)C(=O)c2ccccc2C1=O | . | . | 76.6* | . | 1.9 | 2.0 | 5.9*
CCC(C)[C@H](NC(=O)NC1CCN(Cc2ccccc2)CC1)C(=O)OC (stereo partly specified) | 0.3 | 1.1 | 38.1* | 11.8 | 4.6 | -1.3 | >38
O=C(Cc1cc(=O)[nH][nH]1)N/N=C/c1cccc2ccccc12 | 1.4 | 0.7 | 94.1* | -14.8 | 18.1 | -2.7 | 7.28*
Cn1c(CC(=O)NNC(=O)c2cccnc2)nc2ccccc21 | -0.3 | 2.8 | . | -6.3 | 10.0 | 0.1 | .
O=C(NC1CC1)c1cccc(Nc2ccc(-c3ccc4c(c3)OCCO4)nn2)c1 | 84.6 | 7.8 | -2.6 | -4.2 | -2.5 | 2.5 | .
Nc1c(-c2ccccc2)c(CSc2nc3ccccc3[nH]2)nn1-c1cccc(Cl)c1 | 94.0 | -2.2 | 36.6* | -15.7 | 6.8 | -3.3 | 11.4*
O=[N+]([O-])c1ccc(Sc2nc3ccccc3o2)c([N+](=O)[O-])c1 | ? | -1.2 | 65.9* | 15.2 | 15.2 | -0.1 | 1.98*
CC1CCN(C(=O)COC(=O)c2ccc3c(c2)C(=O)N(Cc2ccco2)C3=O)CC1 | . | . | . | . | -5.6 | 2.7 | .
O=C(Nc1ccc(Cl)cc1)C(Cl)C(=O)c1ccccc1 (stereo unspecified) | 1.5 | 1.4 | 45.9* | -4.5 | 5.7 | -0.1 | 38.3*
COc1cc(OC)cc(C(=O)c2c(C)c(C#N)c3ccccn23)c1 | . | . | 1.5 | . | -2.9 | -2.5 | .
COc1cc(/C=N/NC(=O)C(Cc2c[nH]c3ccccc23)NC(=O)OCC(C)C)cc([N+](=O)[O-])c1OCc1ccccc1 (stereo unspecified) | -2.5 | -2.7 | 3.3 | -9.0 | 5.0 | 1.1 | .
COc1ccc(/C=C/C(=O)c2ccccc2)cc1COc1ccc(F)cc1 | 1.4 | 4.5 | 41.5* | -10.0 | 26.4 | -2.2 | >38
Cc1[nH]n(-c2ccccc2)c(=O)c1C(c1ccc(O)c([N+](=O)[O-])c1)c1c(C)[nH]n(-c2ccccc2)c1=O | 6.7 | 1.2 | 85.6* | -47.6 | 0.9 | -20.9 | 2.25*
SMILES | Mtb betalactam | UGM FP inh | RecA intein inh | Rv3671c inh | GDH-TPI counter | Mtb FBA inh | GFP chromophore
Cc1ccc(S(=O)(=O)NC(=O)Nc2ccc(OC(F)F)cc2)cc1 | 2.6 | 2.1 | 0.0 | -2.7 | 3.8 | 1.7 | .
CCN(CC)CCOC(=O)/C=C/c1ccccc1 | 0.9 | 1.4 | -0.4 | 4.0 | 3.4 | 0.1 | .
COc1cccc(NC(=S)/C(=C(\[O-])c2ccc(OC(F)F)cc2)[n+]2ccccc2)c1 | 4.0 | 2.2 | 36.7* | -9.6 | 7.6 | 2.6 | 35.3*
O=C(O)CC1OCC=C2CN3CCC45C6=CC(=O)C(=O)C([N+](=O)[O-])=C6NC4C1C2CC35 (stereo unspecified) | ? | 1.6 | 85.2* | -115.7 | -2.1 | -1.1 | 7.13*
COc1cc(/C=C2/SC(=S)NC2=O)ccc1OS(=O)(=O)c1ccc(C)cc1 | 49.6 | -2.0 | 35.6* | -23.9 | 15.7 | -3.6 | 22.9*
Cc1cc(O)cc(O)c1C(=O)Cc1ccccc1 | -2.8 | 1.5 | 1.9 | -8.1 | 6.9 | 0.4 | .
CN(C(=O)COC(=O)C(C)(C)Oc1ccc(Cl)cc1)c1c(N)n(Cc2ccccc2)c(=O)[nH]c1=O | -8.2 | 2.0 | 2.1 | 2.5 | 1.4 | 3.4 | .
COc1ccccc1C(=O)COC(=O)CSC(C)C(=O)Nc1cc(C)on1 (stereo unspecified) | 1.7 | -1.7 | -1.6 | 2.0 | 4.9 | 0.8 | .
CCN(CC)CCNc1c2c(c(C#N)c3nc4ccccc4n13)CCCC2 | -4.1 | -0.5 | -80.6 | 1.6 | 10.3 | 11.3 | .
CCOC(=O)/C(C#N)=C/c1c(N2CCN(c3cccc(Cl)c3)CC2)nc2c(C)cccn2c1=O | . | . | 0.5 | . | -2.1 | 1.1 | .
Cc1[nH][nH]c(=O)c1C(c1ccc(N(C)C)c(Br)c1)c1c(C)[nH][nH]c1=O | -0.9 | 4.7 | 97.3* | -7.6 | 1.3 | -3.7 | 0.471*
O=[N+]([O-])c1ccc(-c2cn3ccccc3n2)cc1 | 0.9 | 0.5 | 4.6 | -5.6 | 18.4 | -0.9 | .
O=C(Cc1cc(=O)[nH][nH]1)N/N=C/c1cccc(Cl)c1Cl | -2.1 | -4.4 | 94.4* | -7.3 | -0.4 | 1.0 | 10.5*
CC(=O)n1cc(N(C(=O)CCl)c2ccc(C)cc2)c2ccccc21 | 98.8 | -1.1 | 91.2* | -2.5 | -5.4 | 3.0 | 1.73*
COc1ccc(-c2cc(=O)[nH][nH]2)cc1OC | -7.1 | -1.7 | 98.7* | -156.3 | 3.0 | 3.4 | 0.967*
O=c1cc(C2CCNCC2)[nH][nH]1 | -11.2 | -1.1 | 86.6* | -22.7 | -4.3 | -0.1 | 5.39*
COc1cc(/C=C2\C(=O)N(CCC#N)N=C2C)ccc1OCC(=O)Nc1ccccc1 | 1.8 | -1.5 | 78.9* | -210.8 | 0.0 | -1.3 | 5.61*
COC(=O)C1CC(O)C(O)C(O)C1 (stereo unspecified) | . | . | . | . | -2.0 | 2.4 | .
Cc1cc(OC(C)C(=O)NCC2CCC(C(=O)O)CC2)c2c(C)c(Cc3ccccc3)c(=O)oc2c1 (stereo unspecified) | -2.3 | -0.7 | -2.5 | -5.5 | 9.8 | 21.7 | .
COc1ccc(CC2S/C(=N/N=C/c3ccc(O)cc3)NC2=O)cc1 (stereo unspecified) | 0.2 | 4.5 | 3.6 | -10.0 | 15.7 | -0.9 | .
